Inconclusive results are not listed. A number with no mark means an inactive call. Calls of active or inactive are those of the source. Calls follow the shape of the dose curve; as a rule, active = well fitted curve in the direction sought with a large enough effect; inconclusive = small, poorly fitted or top-dose-only effect, or another doubt; inactive = no such curve, though single readings can be large; an effect the other way counts as inactive or inconclusive.

The values that follow come from PubChem BioAssay (NCATS).

Assay [1] concerns the target Rap guanine nucleotide exchange factor 3 (Homo sapiens) (UniProt O95398). The experiment in a line: Confirmatory qHTS for antagonist of cAMP-regulated guanine nucleotide exchange factor 3 (EPAC1) (AID 1645880). Also: nearly all actives have a fitted effect of over 55% in size. Also: potency is read from the fitted curve at half-maximal effect.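 As to activity, negative = inhibition: plate controls were DMSO only for no effect and full effect of the ATA control for full effect.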 The following applies: EPAC1 Rap1B-BODIPY-GDP exchange, fluorescence; activity, negative = inhibition: at 115 µM (top of the series). Summed up: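 Nucleotide exchange uses 100 nM EPAC1, 250 nM RAP1B-BODIPY-GDP and 50 uM GDP, with compounds in a concentration-titration series. After 5 min at room temperature, fluorescence (480 nm ex/540 nm em) is read every 5 min for 30 min. Data are normalized to control ATA and DMSO.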

For assay [2] the target is unchanged. The experiment in a line: Confirmatory qHTS for agonist of cAMP-regulated guanine nucleotide exchange factor 3 (EPAC1) (AID 1645881). Also: nearly all actives have a fitted effect of over 75% in size. Also: potency is read from the fitted curve at half-maximal effect.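 As to activation: EPAC1 catalysed release of BODIPY-GDP from Rap1B seen as fluorescence loss; 100% = effect of cAMP agonist control.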
For assay [3], the target named is Rap guanine nucleotide exchange factor 4 (Homo sapiens) (UniProt Q8WZA2). The experiment in a line: Confirmatory qHTS for agonist of cAMP-regulated guanine nucleotide exchange factor 4 (EPAC2) (AID 1645884).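 Also: nucleotide exchange releases bodipy-GDP from Rap1 and this lowers its fluorescence; nearly all actives have a fitted effect of over 65% in size.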 Also: potency is read from the fitted curve at half-maximal effect. As to activation: % is scaled to controls: 0 for no effect and ±100 for the full control effect.
The target of assay [4] is Rap guanine nucleotide exchange factor 3 (Homo sapiens) (UniProt O95398). The experiment in a line: Counterscreen qHTS for antagonist of cAMP-regulated guanine nucleotide exchange factor 3 (EPAC1) (AID 1645888).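 Also: fluorescence loss as bound BODIPY-GDP is released from Rap1B; % of control where 0% means no effect.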 The gist of the method:
(§1)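 Measured: fluorescence of BODIPY-GDP bound to Rap1B, which falls as exchange proceeds. Conditions include 50 uM competing GDP, 5 and 30 min reads, and a later cAMP challenge for antagonist detection.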
(Counterscreens check selectivity or assay interference.)

The target is the same in assay [5]. In words: Counterscreen qHTS for agonist of cAMP-regulated guanine nucleotide exchange factor 3 (EPAC1) (AID 1645889). Also: nearly all actives have a fitted effect of over 40% in size. Also: potency is read from the fitted curve at half-maximal effect. As to activation: % of control where 0% means no effect. The gist of the method: as §1

Sequence of Rap guanine nucleotide exchange factor 3 (Homo sapiens) (O95398 whole entry, looked up): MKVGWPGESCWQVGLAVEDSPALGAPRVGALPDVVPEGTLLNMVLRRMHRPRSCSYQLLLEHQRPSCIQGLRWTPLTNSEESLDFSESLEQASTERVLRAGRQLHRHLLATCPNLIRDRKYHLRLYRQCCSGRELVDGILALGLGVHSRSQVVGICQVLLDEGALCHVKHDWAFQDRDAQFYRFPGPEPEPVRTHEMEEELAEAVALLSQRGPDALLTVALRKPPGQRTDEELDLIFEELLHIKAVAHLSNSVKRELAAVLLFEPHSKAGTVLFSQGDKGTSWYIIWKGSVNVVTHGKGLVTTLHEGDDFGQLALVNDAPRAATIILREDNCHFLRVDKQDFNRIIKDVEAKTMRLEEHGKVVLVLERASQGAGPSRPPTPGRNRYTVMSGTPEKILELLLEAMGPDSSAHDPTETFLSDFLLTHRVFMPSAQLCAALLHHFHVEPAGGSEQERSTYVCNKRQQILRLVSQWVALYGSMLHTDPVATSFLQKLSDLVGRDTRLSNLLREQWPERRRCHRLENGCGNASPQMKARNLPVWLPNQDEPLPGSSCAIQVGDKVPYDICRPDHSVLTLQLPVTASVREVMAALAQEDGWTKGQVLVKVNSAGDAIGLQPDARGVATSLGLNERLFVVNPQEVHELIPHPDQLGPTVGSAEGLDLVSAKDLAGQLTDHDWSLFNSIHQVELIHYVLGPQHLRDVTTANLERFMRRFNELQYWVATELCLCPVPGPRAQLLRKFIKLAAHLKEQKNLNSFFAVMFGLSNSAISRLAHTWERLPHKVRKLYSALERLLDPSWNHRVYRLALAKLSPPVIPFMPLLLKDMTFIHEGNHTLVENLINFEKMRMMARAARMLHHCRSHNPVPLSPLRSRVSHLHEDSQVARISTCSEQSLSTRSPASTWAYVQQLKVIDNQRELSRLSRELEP
Sequence of Rap guanine nucleotide exchange factor 4 (Homo sapiens) (Q8WZA2 whole entry, looked up): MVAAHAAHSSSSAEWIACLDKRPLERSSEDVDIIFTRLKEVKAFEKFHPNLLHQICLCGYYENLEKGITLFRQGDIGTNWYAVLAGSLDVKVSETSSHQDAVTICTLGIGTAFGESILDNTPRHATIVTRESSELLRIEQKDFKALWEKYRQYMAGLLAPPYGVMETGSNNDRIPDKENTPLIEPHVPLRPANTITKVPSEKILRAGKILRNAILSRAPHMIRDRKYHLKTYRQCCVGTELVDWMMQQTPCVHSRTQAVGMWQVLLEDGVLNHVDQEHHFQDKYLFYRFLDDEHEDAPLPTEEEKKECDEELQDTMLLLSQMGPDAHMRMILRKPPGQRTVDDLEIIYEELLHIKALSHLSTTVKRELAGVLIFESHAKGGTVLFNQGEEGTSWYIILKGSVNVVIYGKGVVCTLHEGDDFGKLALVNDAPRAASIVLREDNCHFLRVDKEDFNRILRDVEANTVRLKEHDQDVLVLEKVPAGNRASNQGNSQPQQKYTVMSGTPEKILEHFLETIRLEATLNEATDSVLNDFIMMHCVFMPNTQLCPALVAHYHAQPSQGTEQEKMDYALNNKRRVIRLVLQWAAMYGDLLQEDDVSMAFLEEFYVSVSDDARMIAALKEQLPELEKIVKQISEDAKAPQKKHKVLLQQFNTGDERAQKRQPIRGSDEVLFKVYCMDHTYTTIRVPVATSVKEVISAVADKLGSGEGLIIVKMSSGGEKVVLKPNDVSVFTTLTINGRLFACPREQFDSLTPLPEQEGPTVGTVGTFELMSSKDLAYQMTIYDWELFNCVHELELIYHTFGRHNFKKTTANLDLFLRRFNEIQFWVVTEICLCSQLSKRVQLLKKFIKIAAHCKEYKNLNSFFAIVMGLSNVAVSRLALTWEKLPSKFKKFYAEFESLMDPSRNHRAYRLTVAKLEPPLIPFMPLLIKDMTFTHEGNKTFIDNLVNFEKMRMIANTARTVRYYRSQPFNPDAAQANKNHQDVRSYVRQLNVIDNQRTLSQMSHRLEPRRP

As for `Brc1ccc(C2Nc3cccc4cccc(c34)N2)cc1`, the Potency result in assay [1], in assay [2], in assay [3], in assay [4] and in assay [5] was “inactive” in each case.
Regarding `CCCCCCc1cc2cc(-c3nnc(-c4ccc(C)cc4)o3)c(=O)oc2cc1O`, the Potency result in assay [1], in assay [2], in assay [3] and in assay [4] was “inactive” throughout.
For the compound `CCOC(=O)CC1C(=O)NCCN1C(=O)c1cccc(C(F)(F)F)c1` (configuration not stated), the Potency result in assay [1], in assay [2], in assay [3] and in assay [4] was “inactive” throughout.
`Cc1nc2sc(C(c3cccs3)N3CCN(C(=O)c4ccco4)CC3)c(O)n2n1` (configuration not stated): the Potency result in assay [1], in assay [2], in assay [3] and in assay [4] was “inactive” each time.
Regarding `Cc1cccc(C)c1OCC(=O)Nc1ccccc1N1CCCCC1`, the Potency entry in assay [1], in assay [2], in assay [3], in assay [4] and in assay [5] was “inactive” throughout.
Regarding `Nc1ccc(Oc2ncccn2)cc1`, the Potency result in assay [1], in assay [2], in assay [3] and in assay [4] was “inactive” throughout.
`Cc1cc(C)nc(SCC(=O)c2ccc(F)c(C)c2)n1`: the Potency entry in assay [1], in assay [2], in assay [3] and in assay [4] was “inactive” throughout.
Consider `O=C1c2cccc3c(N4CCCCC4)ccc(c23)C(=O)N1c1cccc(O)c1`, for which the Potency entry in assay [1] and in assay [4] was “inactive” throughout. Besides, the Potency in assay [2] was 100 µM (active); in assay [3], 112 µM (active); in assay [5] it was 50.1 µM (active).
Consider `CC(=O)c1ccc(NC(=O)c2ccc3c(c2)C(=O)N(c2ccccn2)C3=O)cc1`, for which, in assay [1], the Potency was 8.49 µM (active). Moreover, the Potency entry in assay [2], in assay [3] and in assay [4] was “inactive” each time.
As to `O=C(O)CN1C(=O)/C(=C\c2cc(Br)ccc2OCc2ccccc2Cl)SC1=S`, the Potency in assay [1] was 33.8 µM (active). For the same compound, the Potency result in assay [2], in assay [3], in assay [4] and in assay [5] was “inactive” throughout.
Consider `CCOC(=O)C(C)Sc1ncnc2c1nnn2-c1ccc(F)cc1` (configuration not stated), for which the Potency entry in assay [1] and in assay [2] was “inactive” in each case. Moreover, the activation in assay [3] was 3.03% [at 17.1 µM, percent relative to cAMP agonist control]. The activity change, negative = inhibition in assay [4] was -4.79% [at 30.8 µM].
As for `Cc1ccc(C(C)C)c(OCc2ccc(C(=O)N/N=C/c3ccc(O)c(O)c3)cc2)c1`, in assay [1], the Potency was 33.8 µM (active). In addition, the Potency result in assay [2], in assay [3], in assay [4] and in assay [5] was “inactive” throughout.
Regarding `Cn1c2c(c3ccccc31)CCN1CCC[C@]21c1ccccc1`, the Potency entry in assay [1], in assay [2], in assay [3] and in assay [4] was “inactive” each time.
Take `O=C(/C=C/c1ccco1)N1CCCC(c2ccccc2)C1` (configuration not stated): in assay [1], the Potency was 67.5 µM (active). Besides, the Potency entry in assay [2], in assay [3], in assay [4] and in assay [5] was “inactive” throughout.
On to `C=CCn1c(Cc2ccccc2)nc2c(cnn2-c2ccccc2)c1=O`, for which the Potency result in assay [1], in assay [2], in assay [3], in assay [4] and in assay [5] was “inactive” throughout.
For the compound `CC(C1CC1)N(C(=O)NC1CCS(=O)(=O)C1)c1ccccc1` (configuration not stated), the Potency result in assay [1], in assay [2], in assay [3], in assay [4] and in assay [5] was “inactive” each time.
As to `O=C(N/N=C/c1cc(Cl)c(O)c(Cl)c1)c1cc2c(ccc3ccccc32)o1`, the Potency in assay [1] is 60.1 µM (active). The Potency result in assay [2], in assay [3], in assay [4] and in assay [5] was “inactive” each time.
For `CCC(CC)NC(=O)c1ccccc1Oc1ccccc1`, the Potency result in assay [1] and in assay [2] was “inactive” in each case. Also, the activation in assay [3] is 3.85% [at 17.1 µM, percent relative to cAMP agonist control]; in assay [5], 13.2% [at 30.8 µM]. The activity change, negative = inhibition in assay [4] is 6.83% [at 30.8 µM].
As for `CCOC(=O)N/N=C/c1ccc(OCCSc2ccc(Cl)cc2)c(OC)c1`, the activity, negative = inhibition in assay [1] is -73.5% (active). Further, the Potency result in assay [2], in assay [3], in assay [4] and in assay [5] was “inactive” in each case.
On to `Cc1cc(C)n(Cc2ccc(C(=O)N/N=C/c3ccc(-c4ccc([N+](=O)[O-])cc4)o3)o2)n1`, for which, in assay [1], the Potency is 47.8 µM (active). In addition, the Potency result in assay [2], in assay [3], in assay [4] and in assay [5] was “inactive” each time.
Consider `Cc1ccc2oc(C(=O)N(Cc3ccc(N(C)C)cc3)CC3CCCO3)c(C)c2c1` (configuration not stated), for which the Potency result in assay [1], in assay [2], in assay [3], in assay [4] and in assay [5] was “inactive” throughout.
Take `O=C(O)c1ccccc1-c1ccccc1C(=O)Nc1ccc2c(c1)oc(=O)c1ccccc12`: the Potency in assay [1] was 75.7 µM (active). For the same compound, the Potency entry in assay [2], in assay [3], in assay [4] and in assay [5] was “inactive” each time.
With `COc1ccc(C(=O)c2ccc(Cl)cc2)c(OC)c1OC`, the Potency result in assay [1] and in assay [2] was “inactive” in each case. Further, the activation in assay [3] was 6.47% [at 17.1 µM, percent relative to cAMP agonist control]; in assay [5], 6.99% [at 30.8 µM]. The activity change, negative = inhibition in assay [4] was -1.07% [at 30.8 µM].
Consider `Cc1cc2ccccc2cc1C(=O)c1ccccc1`, for which the Potency result in assay [1] and in assay [2] was “inactive” in each case. Besides, the activation in assay [3] was 3.89% [at 17.1 µM, percent relative to cAMP agonist control]; in assay [5], 5.51% [at 30.8 µM]. The activity change, negative = inhibition in assay [4] is -19.3% [at 30.8 µM].
Consider `CCOC(=O)c1c(-c2ccccc2)oc2ccc(OCC)cc12`, for which the Potency result in assay [1], in assay [2], in assay [3], in assay [4] and in assay [5] was “inactive” throughout.
With `CS/C(Nc1cc(Cl)ccc1Cl)=C(/C#N)C(=O)c1ccco1`, the Potency in assay [1] was 67.5 µM (active). For the same compound, the Potency entry in assay [2], in assay [3], in assay [4] and in assay [5] was “inactive” throughout.
